# Results as given in article PMC11062922 (Nature Chemical Biology, 2023).
# Read-outs that look alike come from different tables or passages of the source.
# Legend:
# MARK4 = conditions: read-out: apparent Kd, n = 1
# NTRK1 = conditions: read-out: apparent Kd, n = 1
# [1] = compound concentrations:100 nM and 1000 nM (sheet 'Lestaurtinib' of Supplementary Table 1),run:Lestaurtinib_02724_R3,Plate:MR021
# [2] = compound concentrations:100 nM and 1000 nM (sheet 'Lestaurtinib' of Supplementary Table 1),run:Lestaurtinib_02741_R2,Plate:MR023
# [3] = compound concentrations:100 nM and 1000 nM (sheet 'Lestaurtinib' of Supplementary Table 1),run:Lestaurtinib_02741_R3,Plate:MR023
# [4] = compound concentrations:100 nM and 1000 nM (sheet 'Lestaurtinib' of Supplementary Table 1),run:Lestaurtinib_02748_R1,Plate:MR024
substance,measurement,setting,value
Lestaurtinib,potency estimated from few doses,MARK4; [1],113 nM
same,potency estimated from few doses,MARK4; [2],144 nM
same,potency estimated from few doses,MARK4; [3],82.4 nM
same,potency estimated from few doses,MARK4; [4],151 nM
same,potency estimated from few doses,"MARK4; compound concentrations:100 nM and 1000 nM (sheet 'Lestaurtinib' of Supplementary Table 1),run:Lestaurtinib_02748_R2,Plate:MR024",97.8 nM
same,potency estimated from few doses,"MARK4; compound concentrations:100 nM and 1000 nM (sheet 'Lestaurtinib' of Supplementary Table 1),run:Lestaurtinib_02748_R3,Plate:MR024",98.7 nM
same,potency estimated from few doses,"MARK4; compound concentrations:100 nM and 1000 nM (sheet 'Lestaurtinib' of Supplementary Table 1),run:Lestaurtinib_02752_R1,Plate:MR025",84.2 nM
same,potency estimated from few doses,"MARK4; compound concentrations:100 nM and 1000 nM (sheet 'Lestaurtinib' of Supplementary Table 1),run:Lestaurtinib_02752_R3,Plate:MR025",113 nM
same,potency estimated from few doses,"MARK4; compound concentrations:100 nM and 1000 nM (sheet 'Lestaurtinib' of Supplementary Table 1),run:Lestaurtinib_02765_R1,Plate:MR026",86.1 nM
same,potency estimated from few doses,"MARK4; compound concentrations:100 nM and 1000 nM (sheet 'Lestaurtinib' of Supplementary Table 1),run:Lestaurtinib_02765_R3,Plate:MR026",95.3 nM
same,potency estimated from few doses,"MARK4; compound concentrations:100 nM and 1000 nM (sheet 'Lestaurtinib' of Supplementary Table 1),run:Lestaurtinib_02766_R1,Plate:MR027",154 nM
same,potency estimated from few doses,"MARK4; compound concentrations:100 nM and 1000 nM (sheet 'Lestaurtinib' of Supplementary Table 1),run:Lestaurtinib_02766_R2,Plate:MR027",63.6 nM
same,potency estimated from few doses,"MARK4; compound concentrations:100 nM and 1000 nM (sheet 'Lestaurtinib' of Supplementary Table 1),run:Lestaurtinib_02766_R3,Plate:MR027",76.7 nM
same,potency estimated from few doses,"MARK4; compound concentrations:100 nM and 1000 nM (sheet 'Lestaurtinib' of Supplementary Table 1),run:Lestaurtinib_02768_R1,Plate:MR028",92.1 nM
same,potency estimated from few doses,"MARK4; compound concentrations:100 nM and 1000 nM (sheet 'Lestaurtinib' of Supplementary Table 1),run:Lestaurtinib_02768_R3,Plate:MR028",80.6 nM
same,potency estimated from few doses,"MARK4; compound concentrations:100 nM and 1000 nM (sheet 'Lestaurtinib' of Supplementary Table 1),run:Lestaurtinib_02795_R1,Plate:MR022",115 nM
same,potency estimated from few doses,"MARK4; compound concentrations:100 nM and 1000 nM (sheet 'Lestaurtinib' of Supplementary Table 1),run:Lestaurtinib_02795_R2,Plate:MR022",157 nM
same,potency estimated from few doses,"MARK4; compound concentrations:100 nM and 1000 nM (sheet 'Lestaurtinib' of Supplementary Table 1),run:Lestaurtinib_02802_R2,Plate:MR029",86 nM
same,potency estimated from few doses,"MARK4; compound concentrations:100 nM and 1000 nM (sheet 'Lestaurtinib' of Supplementary Table 1),run:Lestaurtinib_02802_R3,Plate:MR029",77.8 nM
same,potency estimated from few doses,"MARK4; compound concentrations:100 nM and 1000 nM (sheet 'Lestaurtinib' of Supplementary Table 1),run:Lestaurtinib_02896_R2,Plate:MR030",141 nM
same,potency estimated from few doses,"MARK4; compound concentrations:100 nM and 1000 nM (sheet 'Lestaurtinib' of Supplementary Table 1),run:Lestaurtinib_02896_R3,Plate:MR030",87.4 nM
same,potency estimated from few doses,"MARK4; compound concentrations:100 nM and 1000 nM (sheet 'Lestaurtinib' of Supplementary Table 1),run:Lestaurtinib_03172_R1,Plate:MR031",86.8 nM
same,potency estimated from few doses,"MARK4; compound concentrations:100 nM and 1000 nM (sheet 'Lestaurtinib' of Supplementary Table 1),run:Lestaurtinib_03172_R2,Plate:MR031",297 nM
same,potency estimated from few doses,"MARK4; compound concentrations:100 nM and 1000 nM (sheet 'Lestaurtinib' of Supplementary Table 1),run:Lestaurtinib_03252_R1,Plate:MR032",41.6 nM
same,potency estimated from few doses,"MARK4; compound concentrations:100 nM and 1000 nM (sheet 'Lestaurtinib' of Supplementary Table 1),run:Lestaurtinib_03252_R2,Plate:MR032",59.5 nM
same,potency estimated from few doses,"MARK4; compound concentrations:100 nM and 1000 nM (sheet 'Lestaurtinib' of Supplementary Table 1),run:Lestaurtinib_03260_R1,Plate:MR033",469 nM
same,potency estimated from few doses,"MARK4; compound concentrations:100 nM and 1000 nM (sheet 'Lestaurtinib' of Supplementary Table 1),run:Lestaurtinib_03260_R2,Plate:MR033",609 nM
same,potency estimated from few doses,"MARK4; compound concentrations:100 nM and 1000 nM (sheet 'Lestaurtinib' of Supplementary Table 1),run:Lestaurtinib_03260_R3,Plate:MR033",165 nM
same,potency estimated from few doses,"NTRK1; compound concentrations:100 nM and 1000 nM (sheet 'Lestaurtinib' of Supplementary Table 1),run:Lestaurtinib_02339_R2,Plate:MR001",1580 nM
same,potency estimated from few doses,"NTRK1; compound concentrations:100 nM and 1000 nM (sheet 'Lestaurtinib' of Supplementary Table 1),run:Lestaurtinib_02339_R3,Plate:MR001",1910 nM
same,potency estimated from few doses,"NTRK1; compound concentrations:100 nM and 1000 nM (sheet 'Lestaurtinib' of Supplementary Table 1),run:Lestaurtinib_02364_R1,Plate:MR002",893 nM
same,potency estimated from few doses,"NTRK1; compound concentrations:100 nM and 1000 nM (sheet 'Lestaurtinib' of Supplementary Table 1),run:Lestaurtinib_02364_R2,Plate:MR002",971 nM
same,potency estimated from few doses,"NTRK1; compound concentrations:100 nM and 1000 nM (sheet 'Lestaurtinib' of Supplementary Table 1),run:Lestaurtinib_02364_R3,Plate:MR002",789 nM
same,potency estimated from few doses,"NTRK1; compound concentrations:100 nM and 1000 nM (sheet 'Lestaurtinib' of Supplementary Table 1),run:Lestaurtinib_02381_R1,Plate:MR004",763 nM
same,potency estimated from few doses,"NTRK1; compound concentrations:100 nM and 1000 nM (sheet 'Lestaurtinib' of Supplementary Table 1),run:Lestaurtinib_02381_R2,Plate:MR004",626 nM
same,potency estimated from few doses,"NTRK1; compound concentrations:100 nM and 1000 nM (sheet 'Lestaurtinib' of Supplementary Table 1),run:Lestaurtinib_02381_R3,Plate:MR004",1330 nM
same,potency estimated from few doses,"NTRK1; compound concentrations:100 nM and 1000 nM (sheet 'Lestaurtinib' of Supplementary Table 1),run:Lestaurtinib_02407_R1,Plate:MR005",1580 nM
same,potency estimated from few doses,"NTRK1; compound concentrations:100 nM and 1000 nM (sheet 'Lestaurtinib' of Supplementary Table 1),run:Lestaurtinib_02422_R1,Plate:MR006",1590 nM
same,potency estimated from few doses,"NTRK1; compound concentrations:100 nM and 1000 nM (sheet 'Lestaurtinib' of Supplementary Table 1),run:Lestaurtinib_02422_R2,Plate:MR006",1420 nM
same,potency estimated from few doses,"NTRK1; compound concentrations:100 nM and 1000 nM (sheet 'Lestaurtinib' of Supplementary Table 1),run:Lestaurtinib_02437_R2,Plate:MR007",1490 nM
same,potency estimated from few doses,"NTRK1; compound concentrations:100 nM and 1000 nM (sheet 'Lestaurtinib' of Supplementary Table 1),run:Lestaurtinib_02437_R3,Plate:MR007",113 nM
same,potency estimated from few doses,"NTRK1; compound concentrations:100 nM and 1000 nM (sheet 'Lestaurtinib' of Supplementary Table 1),run:Lestaurtinib_02438_R1,Plate:MR008",1000 nM
same,potency estimated from few doses,"NTRK1; compound concentrations:100 nM and 1000 nM (sheet 'Lestaurtinib' of Supplementary Table 1),run:Lestaurtinib_02438_R2,Plate:MR008",1530 nM
same,potency estimated from few doses,"NTRK1; compound concentrations:100 nM and 1000 nM (sheet 'Lestaurtinib' of Supplementary Table 1),run:Lestaurtinib_02443_R1,Plate:MR009",796 nM
same,potency estimated from few doses,"NTRK1; compound concentrations:100 nM and 1000 nM (sheet 'Lestaurtinib' of Supplementary Table 1),run:Lestaurtinib_02473_R1,Plate:MR010",695 nM
same,potency estimated from few doses,"NTRK1; compound concentrations:100 nM and 1000 nM (sheet 'Lestaurtinib' of Supplementary Table 1),run:Lestaurtinib_02473_R2,Plate:MR010",826 nM
same,potency estimated from few doses,"NTRK1; compound concentrations:100 nM and 1000 nM (sheet 'Lestaurtinib' of Supplementary Table 1),run:Lestaurtinib_02482_R2,Plate:MR011",894 nM
same,potency estimated from few doses,"NTRK1; compound concentrations:100 nM and 1000 nM (sheet 'Lestaurtinib' of Supplementary Table 1),run:Lestaurtinib_02482_R3,Plate:MR011",649 nM
same,potency estimated from few doses,"NTRK1; compound concentrations:100 nM and 1000 nM (sheet 'Lestaurtinib' of Supplementary Table 1),run:Lestaurtinib_02487_R2,Plate:MR012",1150 nM
same,potency estimated from few doses,"NTRK1; compound concentrations:100 nM and 1000 nM (sheet 'Lestaurtinib' of Supplementary Table 1),run:Lestaurtinib_02487_R3,Plate:MR012",921 nM
same,potency estimated from few doses,"NTRK1; compound concentrations:100 nM and 1000 nM (sheet 'Lestaurtinib' of Supplementary Table 1),run:Lestaurtinib_02496_R1,Plate:MR013",946 nM
same,potency estimated from few doses,"NTRK1; compound concentrations:100 nM and 1000 nM (sheet 'Lestaurtinib' of Supplementary Table 1),run:Lestaurtinib_02496_R2,Plate:MR013",1400 nM
same,potency estimated from few doses,"NTRK1; compound concentrations:100 nM and 1000 nM (sheet 'Lestaurtinib' of Supplementary Table 1),run:Lestaurtinib_02496_R3,Plate:MR013",828 nM
same,potency estimated from few doses,"NTRK1; compound concentrations:100 nM and 1000 nM (sheet 'Lestaurtinib' of Supplementary Table 1),run:Lestaurtinib_02566_R2,Plate:MR014",898 nM
same,potency estimated from few doses,"NTRK1; compound concentrations:100 nM and 1000 nM (sheet 'Lestaurtinib' of Supplementary Table 1),run:Lestaurtinib_02572_R1,Plate:MR015",810 nM
same,potency estimated from few doses,"NTRK1; compound concentrations:100 nM and 1000 nM (sheet 'Lestaurtinib' of Supplementary Table 1),run:Lestaurtinib_02572_R3,Plate:MR015",974 nM
same,potency estimated from few doses,"NTRK1; compound concentrations:100 nM and 1000 nM (sheet 'Lestaurtinib' of Supplementary Table 1),run:Lestaurtinib_02577_R2,Plate:MR016",1300 nM
same,potency estimated from few doses,"NTRK1; compound concentrations:100 nM and 1000 nM (sheet 'Lestaurtinib' of Supplementary Table 1),run:Lestaurtinib_02584_R2,Plate:MR017",1000 nM
same,potency estimated from few doses,"NTRK1; compound concentrations:100 nM and 1000 nM (sheet 'Lestaurtinib' of Supplementary Table 1),run:Lestaurtinib_02601_R1,Plate:MR018",1580 nM
same,potency estimated from few doses,"NTRK1; compound concentrations:100 nM and 1000 nM (sheet 'Lestaurtinib' of Supplementary Table 1),run:Lestaurtinib_02601_R2,Plate:MR018",673 nM
same,potency estimated from few doses,"NTRK1; compound concentrations:100 nM and 1000 nM (sheet 'Lestaurtinib' of Supplementary Table 1),run:Lestaurtinib_02601_R3,Plate:MR018",924 nM
same,potency estimated from few doses,"NTRK1; compound concentrations:100 nM and 1000 nM (sheet 'Lestaurtinib' of Supplementary Table 1),run:Lestaurtinib_02606_R2,Plate:MR019",1210 nM
same,potency estimated from few doses,"NTRK1; compound concentrations:100 nM and 1000 nM (sheet 'Lestaurtinib' of Supplementary Table 1),run:Lestaurtinib_02606_R3,Plate:MR019",1600 nM
same,potency estimated from few doses,"NTRK1; compound concentrations:100 nM and 1000 nM (sheet 'Lestaurtinib' of Supplementary Table 1),run:Lestaurtinib_02624_R1,Plate:MR020",1300 nM
same,potency estimated from few doses,"NTRK1; compound concentrations:100 nM and 1000 nM (sheet 'Lestaurtinib' of Supplementary Table 1),run:Lestaurtinib_02624_R2,Plate:MR020",614 nM
same,potency estimated from few doses,"NTRK1; compound concentrations:100 nM and 1000 nM (sheet 'Lestaurtinib' of Supplementary Table 1),run:Lestaurtinib_02624_R3,Plate:MR020",873 nM
same,potency estimated from few doses,"NTRK1; compound concentrations:100 nM and 1000 nM (sheet 'Lestaurtinib' of Supplementary Table 1),run:Lestaurtinib_02724_R2,Plate:MR021",691 nM
same,potency estimated from few doses,NTRK1; [1],628 nM
same,potency estimated from few doses,"NTRK1; compound concentrations:100 nM and 1000 nM (sheet 'Lestaurtinib' of Supplementary Table 1),run:Lestaurtinib_02741_R1,Plate:MR023",772 nM
same,potency estimated from few doses,NTRK1; [2],783 nM
same,potency estimated from few doses,NTRK1; [3],1330 nM
same,potency estimated from few doses,NTRK1; [4],922 nM
